Records with an inconclusive call do not appear. Where a call stands in place of a potency, no number is given. Active and inactive are the calls of the source. Unless noted, calls come from the whole dose curve; as a rule, active = well fitted curve in the direction sought with a large enough effect; inconclusive = small, poorly fitted or top-dose-only effect, or another doubt; inactive = no such curve, though single readings can be large; an effect the other way counts as inactive or inconclusive.
Key:
[1] = High Content Imaging Cell-Based qHTS for Inhibitors of the mTORC1 Signaling Pathway in MEF Cells (AID 2667); note: potency is the fitted concentration of half-maximal effect
Method in brief: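 Fixed-cell imaging of phospho-S6 (Ser235/236, Alexa-488) after 24 hrs of compound treatment at 37 degree Celsius. Signal was normalized to Hoechst, and thresholds from the highest and lowest wells split cells into % active versus % non-active.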

[2] = Cytometry Cell-Based qHTS for Inhibitors of the mTORC1 Signaling Pathway in MEF cells (AID 2668); note: potency is the fitted concentration of half-maximal effect
Method in brief: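 Read-out: phospho-rpS6 Ser235/236 immunofluorescence normalized to propidium iodide intensity, scored as % active cells against a rapamycin (7.5 nM) threshold. Cells: Tsc2-/-, p53-/- MEFs stably expressing WT Tsc2, compound-treated 24 hrs at 37 degree Celsius.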

[3] = Validation screen for small molecules that induce DNA re-replication in MCF 10A normal breast cells (AID 463097); note: nearly all actives have a fitted effect of over 60% in size
Method in brief: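 250 MCF 10A cells/well; compound pin-transferred; 48 hr, 37 C, 5% CO2; Hoechst 40 min; imaged 405/500-530 nm. Hits = more high-intensity nuclei.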

[4] = target: Ubiquitin carboxyl-terminal hydrolase 2 (Homo sapiens) (UniProt O75604); assay: qHTS Validation Assay for Inhibitors of Ubiquitin-specific Protease USP2a Using CHOP2 as the Reporter (AID 463106); note: potency is the fitted concentration of half-maximal effect
Method in brief: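 Inhibition is expressed relative to NEM as the full-inhibition control, with concentration-response curves classed by fit quality, magnitude and activity. Enzyme (USP2 core, 10nM) meets 25nM Ub-CHOP2 after compound preincubation; readings are taken at 60min.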

[5] = target: Tumor susceptibility gene 101 protein (Homo sapiens) (UniProt Q99816); assay: qHTS Validation Assay for Iinhibitors of HIV-1 Budding by Blocking the Interaction of PTAP/TSG101 (AID 485342; calls by dose curve)
Method in brief: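 FP read-out: FITC-PTAP peptide, 50 nM final, binding Tsg101 binding domain, 10 uM final; 20 min r.t.; 10 mM HEPES pH 7.5, 0.15 M NaCl, 0.01% Tween 20, 3 mM EDTA, 0.1 mM TCEP.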

[6] = target: Beta-2 adrenergic receptor (Homo sapiens) (UniProt P07550); assay: qHTS validation assay of beta-arrestin-biased ligands of beta2-adrenergic receptor (AID 485366)
Method in brief: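 Compound series up to 46 microM applied to beta2-AR/beta-arrestin Tango cells, 18 hr, 37 degrees C, 5% CO2. Read-out: tTA-driven luciferase luminescence, converted to %Activity; concentration-response curves assigned curve classes.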

[7] = target: ATP-dependent 6-phosphofructokinase (Trypanosoma brucei brucei) (UniProt O15648); assay: qHTS Validation Assay to Find Inhibitors of T. brucei phosphofructokinase (AID 485368); note: potency is the fitted concentration of half-maximal effect
Method in brief: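 qHTS format, up to 57 uM. PFK 1.25 nM; F6P 0.5 mM; ATP 0.1 mM; 5 mM MgCl2, 0.01% Tween20, 0.1% BSA; 0.1 M TEA pH 8.0; 45 min RT; ADP-Glo readout; no-enzyme control = full inhibition.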

[8] = Quantitative high throughput screen for delayed death inhibitors of the malarial parasite plastid, 96 hour incubation (AID 488745); note: nearly all actives have a fitted effect of over 70% in size; note: potency is the fitted concentration of half-maximal effect
Method in brief: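 Luciferase-expressing P. falciparum, infected RBCs 2% Hct/0.1% parasitemia (final); 96 h cpd exposure, 37 C, 5% CO2; RPMI 1640 + 0.5% Albumax, bicarbonate, gentamycin. Readout: luminescence loss = growth inhibition.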

[9] = Quantitative high throughput screen for delayed death inhibitors of the malarial parasite plastid, 48 hour incubation (AID 488752); note: nearly all actives have a fitted effect of over 65% in size; note: potency is the fitted concentration of half-maximal effect
Method in brief: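 Luciferase-expressing P. falciparum in RBCs, 2% Hct, 0.1% parasitemia final; RPMI 1640 + 0.5% Albumax; 48 h, 37 C, 5% CO2; luminescence readout, signal drop = growth inhibition.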

[10] = target: Thioredoxin reductase 1, cytoplasmic (Rattus norvegicus) (UniProt O89049); assay: qHTS Assay for Substrates of Mammalian Selenoprotein Thioredoxin Reductase 1 (TrxR1) (AID 488772);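 note: series mostly up to about 57 µM; a drop in NADPH fluorescence below the no-compound background marks a TrxR1 substrate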
Method in brief: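 In this dual-purpose format, potential substrates are identified from the first fluorescence read after selenite addition, not from the 8-minute delta. Rat enzyme is preincubated with NADPH and then with compound at ~22 deg C.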

[11] = target: Thioredoxin reductase 1, cytoplasmic (Rattus norvegicus) (UniProt O89049); assay: qHTS Assay for Inhibitors of Mammalian Selenoprotein Thioredoxin Reductase 1 (TrxR1) (AID 488773); details: Potency: inhibition; note: nearly all actives have a fitted effect of over 40% in size; note: potency is the fitted concentration of half-maximal effect
Method in brief: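 Inhibition is scored from the loss of NADPH fluorescence between first and last reads of an 8-min kinetic run. Selenite (400 uM) was the substrate, added after 15 min compound preincubation at room temperature.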

[12] = target: M-phase phosphoprotein 8 (Homo sapiens) (UniProt Q99549); assay: qHTS Validation Assay for Inhibitors for MPP8 Chromodomain Interactions with Methylated Histone Tails (AID 488949); note: nearly all actives have a fitted effect of over 55% in size; note: potency is the fitted concentration of half-maximal effect
Method in brief: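 AlphaScreen read-out: streptavidin donor and nickel chelate acceptor beads (final 10 ug/mL), 30 min in the dark at RT. Complex of 50 nM MPP8 and 50 nM b-H3(1-18)K9me3 peptide had been exposed to compounds for 30 min beforehand.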

[13] = target: Chromobox protein homolog 1 (Homo sapiens) (UniProt P83916); assay: qHTS Validation Assay for Inhibitors of HP1-beta Chromodomain Interactions with Methylated Histone Tails (AID 488953); note: nearly all actives have a fitted effect of over 50% in size; note: potency is the fitted concentration of half-maximal effect
Method in brief: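 AlphaScreen proximity readout: streptavidin donor and Ni-chelate acceptor beads, 10 ug/mL final, 30 min dark, RT. Complex of 50 nM HP1-beta and 50 nM b-H3(1-18)K9me3 formed 30 min, then compound-treated 30 min; PBS pH 7.4/0.01% Tween-20.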

[14] = target: Methanococcus maripaludis chaperonin (MmCpn) (UniProt Q6LX38); assay: High-Throughput Screening for Modulators of Cytosolic Chaperonin Activity: MmCpn Primary Screen (AID 488978);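 note: 50 nM MmCpn enzyme hydrolysing 30 µM ATP at 37 °C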
Method in brief: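 ADP formation read by HTRF Transcreener, 665/590 nm emission after 320 nm excitation. Enzyme: archaeal chaperonin at 50 nM final; substrate ATP 30 uM final; 10 min, 37C, after 5 min compound preincubation at RT.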

[15] = target: Transient receptor potential cation channel subfamily V member 1 (Homo sapiens) (UniProt Q8NER1); assay: HTS Assay for Compounds that Act as Enhancers of the Vanilloid Receptor 1 (AID 488979)
Method in brief: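 TRPV1-expressing cells loaded with Fluo-8 calcium dye; compounds added and calcium influx read kinetically for 3 min (agonist phase), then capsaicin at EC20 added and read 2 min more for enhancement. Fluorescence ex 480/em 520 nm.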

[16] = target: Thyrotropin receptor (Homo sapiens) (UniProt P16473); assay: qHTS Assay for Antagonists of the Thyroid Stimulating Hormone Receptor (AID 488980); note: series mostly up to about 58 µM
Method in brief: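 TSHR-HEK293 cells; 70 uM RO 20-1724 PDE inhibitor; compound + EC80 TSH (4 nM final); anti-cAMP cryptate antibody/cAMP-d2 in lysis buffer, 30 min RT; HTRF 665/620 nm read.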

[17] = target: D(1A) dopamine receptor (Homo sapiens) (UniProt P21728); assay: HTS Assay for Allosteric Agonists of the Human D1 Dopamine Receptor: Primary Screen for Agonists (AID 488981); note: potency is the fitted concentration of half-maximal effect
Method in brief: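 Tetracycline-induced HEK293 T-REx cells force-coupled to calcium signalling were incubated overnight at 30 C and dye-loaded at room temperature. Calcium flux over 180 s after compound addition flagged agonists; a further 180 s read after EC20 dopamine flagged potentiators.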

[18] = target: DNA polymerase III PolC-type (Bacillus subtilis (strain 168)) (UniProt P13267); assay: qHTS Validation Assay for the Inhibitors of DNA Replication in Gram-Positive Bacteria (AID 485295);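 note: reconstituted holoenzyme with PolC plus beta clamp SSB and primase; PicoGreen fluorescence of double-stranded DNA made on primed circular M13 template; series mostly up to about 57 µM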
Method in brief: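 PicoGreen fluorescence (ex 480–485/em 535–540 nm) reports dsDNA synthesized on ssM13Gori template with dNTPs/NTPs. Enzyme: holoenzyme rebuilt from purified PolC, beta subunit, SSB and primase. Compound preincubated before substrate addition; RT throughout.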

[19] = qHTS Validation Assay to Find Inhibitors of Chronic Active B-Cell Receptor Signaling (AID 485345; active = well fitted curve in the direction sought with a large enough effect in the main read-out, with a control signal flat, not every such curve was filed as active)
Method in brief: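 TMD8 ABC-DLBCL cells with dox-inducible green luciferase–IκBα fusion and red native luciferase; compounds 46 uM–3 nM, 4 h at 37C with doxycycline in 0.5% FBS IMDM. Green/red ratio normalized to basal and 10 uM MG-132.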

[20] = target: Flap endonuclease 1 (Homo sapiens) (UniProt P39748); assay: qHTS Validation Assay for the Inhibitors of Human Flap endonuclease 1 (FEN1) (AID 488816); note: potency is the fitted concentration of half-maximal effect
Method in brief: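 Steps: add FEN1 (10 nM reagent) or buffer only; pin compounds; hold 15 min at room temperature; start with substrate, 50 nM final; read at 0 and 15 min; correct, normalize and fit a four-parameter Hill curve.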

Flap endonuclease 1 (Homo sapiens), sequence (P39748 whole entry, looked up): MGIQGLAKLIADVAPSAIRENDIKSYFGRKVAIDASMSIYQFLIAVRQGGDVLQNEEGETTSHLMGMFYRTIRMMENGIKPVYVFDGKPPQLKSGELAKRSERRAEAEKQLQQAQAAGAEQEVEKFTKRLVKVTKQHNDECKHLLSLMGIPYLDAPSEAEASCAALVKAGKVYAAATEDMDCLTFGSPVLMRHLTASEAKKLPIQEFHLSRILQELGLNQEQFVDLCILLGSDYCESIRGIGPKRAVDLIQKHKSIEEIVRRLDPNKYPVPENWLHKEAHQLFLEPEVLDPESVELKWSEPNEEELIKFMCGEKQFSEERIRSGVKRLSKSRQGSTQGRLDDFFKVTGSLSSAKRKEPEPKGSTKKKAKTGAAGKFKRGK
Thyrotropin receptor (Homo sapiens), sequence (P16473 whole entry, looked up): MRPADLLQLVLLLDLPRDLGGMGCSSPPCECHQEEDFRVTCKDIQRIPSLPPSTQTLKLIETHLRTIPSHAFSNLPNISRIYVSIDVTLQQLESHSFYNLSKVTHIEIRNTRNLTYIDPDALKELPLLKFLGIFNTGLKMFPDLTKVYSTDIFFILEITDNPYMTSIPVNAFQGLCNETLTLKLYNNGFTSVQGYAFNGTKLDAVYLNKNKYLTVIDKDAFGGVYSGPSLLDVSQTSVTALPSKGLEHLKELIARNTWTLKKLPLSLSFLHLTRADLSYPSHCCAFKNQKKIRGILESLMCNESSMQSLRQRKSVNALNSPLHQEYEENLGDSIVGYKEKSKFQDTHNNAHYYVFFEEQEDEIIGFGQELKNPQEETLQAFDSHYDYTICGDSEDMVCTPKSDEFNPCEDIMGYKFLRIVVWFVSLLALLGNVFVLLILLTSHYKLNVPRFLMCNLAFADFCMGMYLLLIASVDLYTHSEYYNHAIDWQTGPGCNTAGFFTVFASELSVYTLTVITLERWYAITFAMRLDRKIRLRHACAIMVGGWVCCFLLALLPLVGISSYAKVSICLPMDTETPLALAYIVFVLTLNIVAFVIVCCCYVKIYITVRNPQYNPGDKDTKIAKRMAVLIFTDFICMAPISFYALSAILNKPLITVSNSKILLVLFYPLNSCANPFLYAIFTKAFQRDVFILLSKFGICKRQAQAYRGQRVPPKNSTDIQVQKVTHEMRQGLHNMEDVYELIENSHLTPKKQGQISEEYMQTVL
Tumor susceptibility gene 101 protein (Homo sapiens), sequence (Q99816 whole entry, looked up, the tested form may be a part): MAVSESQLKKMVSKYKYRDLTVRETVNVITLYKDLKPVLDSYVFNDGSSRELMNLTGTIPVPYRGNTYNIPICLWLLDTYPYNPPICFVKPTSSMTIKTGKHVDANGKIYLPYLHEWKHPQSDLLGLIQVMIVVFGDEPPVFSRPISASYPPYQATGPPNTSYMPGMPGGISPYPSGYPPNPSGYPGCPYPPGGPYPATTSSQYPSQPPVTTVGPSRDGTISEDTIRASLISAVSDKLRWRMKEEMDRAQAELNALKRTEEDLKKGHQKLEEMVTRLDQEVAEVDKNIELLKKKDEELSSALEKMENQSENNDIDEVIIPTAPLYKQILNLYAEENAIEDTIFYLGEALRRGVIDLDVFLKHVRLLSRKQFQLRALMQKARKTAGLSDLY
Methanococcus maripaludis chaperonin (MmCpn), sequence (Q6LX38 1-543): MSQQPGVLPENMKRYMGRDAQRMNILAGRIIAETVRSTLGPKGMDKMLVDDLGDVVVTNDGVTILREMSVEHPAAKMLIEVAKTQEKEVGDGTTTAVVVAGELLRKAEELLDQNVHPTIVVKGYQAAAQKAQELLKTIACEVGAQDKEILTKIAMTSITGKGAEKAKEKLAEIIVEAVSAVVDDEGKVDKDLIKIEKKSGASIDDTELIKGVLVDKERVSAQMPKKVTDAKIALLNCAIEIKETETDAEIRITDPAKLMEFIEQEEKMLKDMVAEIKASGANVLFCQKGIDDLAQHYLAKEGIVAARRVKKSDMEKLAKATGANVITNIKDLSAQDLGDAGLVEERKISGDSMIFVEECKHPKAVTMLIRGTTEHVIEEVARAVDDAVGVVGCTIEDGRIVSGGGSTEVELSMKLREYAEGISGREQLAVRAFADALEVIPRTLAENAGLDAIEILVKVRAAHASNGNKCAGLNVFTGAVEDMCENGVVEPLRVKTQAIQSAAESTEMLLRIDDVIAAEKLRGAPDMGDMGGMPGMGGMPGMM
DNA polymerase III PolC-type (Bacillus subtilis (strain 168)), sequence (P13267 whole entry, looked up): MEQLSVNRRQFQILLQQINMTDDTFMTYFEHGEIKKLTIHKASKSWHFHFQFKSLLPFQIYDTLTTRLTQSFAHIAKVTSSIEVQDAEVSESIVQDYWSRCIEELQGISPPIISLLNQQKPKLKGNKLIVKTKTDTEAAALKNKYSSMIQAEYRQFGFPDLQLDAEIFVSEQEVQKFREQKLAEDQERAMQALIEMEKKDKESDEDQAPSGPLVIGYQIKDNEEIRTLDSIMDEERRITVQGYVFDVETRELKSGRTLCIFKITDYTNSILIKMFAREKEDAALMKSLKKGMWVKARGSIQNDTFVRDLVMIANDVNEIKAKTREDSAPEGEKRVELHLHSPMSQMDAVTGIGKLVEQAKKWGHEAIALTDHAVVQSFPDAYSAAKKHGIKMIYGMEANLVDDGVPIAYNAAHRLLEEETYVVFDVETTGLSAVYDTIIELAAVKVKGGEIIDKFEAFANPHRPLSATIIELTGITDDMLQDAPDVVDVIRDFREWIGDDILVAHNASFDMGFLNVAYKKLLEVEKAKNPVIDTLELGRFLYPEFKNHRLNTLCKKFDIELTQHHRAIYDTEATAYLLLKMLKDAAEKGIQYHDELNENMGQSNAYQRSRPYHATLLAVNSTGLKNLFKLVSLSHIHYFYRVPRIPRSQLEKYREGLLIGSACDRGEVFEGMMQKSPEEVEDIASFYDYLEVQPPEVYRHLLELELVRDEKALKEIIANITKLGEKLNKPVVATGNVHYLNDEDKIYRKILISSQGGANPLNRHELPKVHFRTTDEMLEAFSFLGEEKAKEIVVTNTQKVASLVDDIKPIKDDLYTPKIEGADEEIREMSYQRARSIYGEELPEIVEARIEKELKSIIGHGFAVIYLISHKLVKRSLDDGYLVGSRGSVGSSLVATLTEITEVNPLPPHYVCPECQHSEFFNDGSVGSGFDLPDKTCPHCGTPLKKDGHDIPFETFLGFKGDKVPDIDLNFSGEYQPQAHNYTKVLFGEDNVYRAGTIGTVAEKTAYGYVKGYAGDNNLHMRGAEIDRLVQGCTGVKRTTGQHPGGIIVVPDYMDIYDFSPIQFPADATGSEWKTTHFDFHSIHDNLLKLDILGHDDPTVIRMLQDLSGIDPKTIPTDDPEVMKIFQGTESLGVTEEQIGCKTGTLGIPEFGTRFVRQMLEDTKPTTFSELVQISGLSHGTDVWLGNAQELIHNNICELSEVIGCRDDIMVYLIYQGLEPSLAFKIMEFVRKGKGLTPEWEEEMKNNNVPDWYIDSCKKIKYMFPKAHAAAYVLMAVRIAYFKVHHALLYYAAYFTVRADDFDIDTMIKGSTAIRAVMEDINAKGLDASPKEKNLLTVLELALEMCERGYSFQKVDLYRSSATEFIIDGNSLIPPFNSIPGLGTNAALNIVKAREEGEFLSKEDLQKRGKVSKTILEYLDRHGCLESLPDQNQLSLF
Beta-2 adrenergic receptor (Homo sapiens), sequence (P07550 whole entry, looked up): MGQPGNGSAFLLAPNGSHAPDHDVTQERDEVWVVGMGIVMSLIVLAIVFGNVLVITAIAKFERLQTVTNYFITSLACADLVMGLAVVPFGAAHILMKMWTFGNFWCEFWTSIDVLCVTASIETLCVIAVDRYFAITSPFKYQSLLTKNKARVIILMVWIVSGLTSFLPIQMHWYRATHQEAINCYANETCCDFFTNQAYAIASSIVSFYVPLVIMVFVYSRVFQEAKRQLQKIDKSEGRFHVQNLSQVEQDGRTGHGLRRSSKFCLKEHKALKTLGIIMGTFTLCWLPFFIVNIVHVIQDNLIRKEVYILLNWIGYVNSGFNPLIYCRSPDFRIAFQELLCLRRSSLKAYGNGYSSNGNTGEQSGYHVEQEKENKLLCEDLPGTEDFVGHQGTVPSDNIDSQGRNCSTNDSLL
M-phase phosphoprotein 8 (Homo sapiens), sequence (Q99549 whole entry, looked up): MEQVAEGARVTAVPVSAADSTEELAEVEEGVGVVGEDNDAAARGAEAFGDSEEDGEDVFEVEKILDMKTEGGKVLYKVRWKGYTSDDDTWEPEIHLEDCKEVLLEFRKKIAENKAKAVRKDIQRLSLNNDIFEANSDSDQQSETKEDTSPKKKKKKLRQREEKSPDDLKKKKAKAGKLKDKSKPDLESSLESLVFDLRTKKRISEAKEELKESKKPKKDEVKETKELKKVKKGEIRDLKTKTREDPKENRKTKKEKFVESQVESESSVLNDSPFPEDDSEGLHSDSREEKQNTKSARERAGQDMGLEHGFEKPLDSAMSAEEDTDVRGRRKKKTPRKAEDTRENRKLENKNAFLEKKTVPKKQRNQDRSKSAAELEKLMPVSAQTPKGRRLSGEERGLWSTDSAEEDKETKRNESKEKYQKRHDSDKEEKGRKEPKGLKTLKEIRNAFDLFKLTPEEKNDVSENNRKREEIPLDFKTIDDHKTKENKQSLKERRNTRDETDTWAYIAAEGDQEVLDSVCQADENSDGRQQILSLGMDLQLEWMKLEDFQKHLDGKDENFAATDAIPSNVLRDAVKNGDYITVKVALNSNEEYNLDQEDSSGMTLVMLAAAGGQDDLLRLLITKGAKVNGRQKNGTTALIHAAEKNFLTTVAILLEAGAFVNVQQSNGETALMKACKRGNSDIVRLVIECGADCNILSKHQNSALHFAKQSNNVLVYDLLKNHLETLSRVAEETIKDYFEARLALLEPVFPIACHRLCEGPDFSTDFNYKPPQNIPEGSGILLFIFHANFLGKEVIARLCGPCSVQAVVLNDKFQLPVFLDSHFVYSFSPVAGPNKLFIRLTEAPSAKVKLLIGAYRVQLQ
Chromobox protein homolog 1 (Homo sapiens), sequence (P83916 whole entry, looked up): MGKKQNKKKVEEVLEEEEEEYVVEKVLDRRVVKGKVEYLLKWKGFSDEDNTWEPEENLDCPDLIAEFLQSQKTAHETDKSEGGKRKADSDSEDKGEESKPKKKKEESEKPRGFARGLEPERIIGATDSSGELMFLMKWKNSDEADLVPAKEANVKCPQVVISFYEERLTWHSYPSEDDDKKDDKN

SMILES	Potency [1]	Potency [2]	Potency [3]	Potency [4]	outcome [5]	outcome [6]	Potency [7]	Potency [8]	Potency [9]	Potency [10]	Potency [11]	Potency [12]	Potency [13]	outcome [14]	outcome [15]	outcome [16]	Potency [17]	Potency [18]	outcome [19]	Potency [20]
Cn1c(=O)c2[nH]c(-c3ccccc3)nc2n(C)c1=O	inactive	inactive	inactive	inactive	inactive	inactive	inactive	inactive	inactive	inactive	inactive	inactive	inactive	inactive	inactive	inactive	inactive	–	–	–
c1cnc2c(c1)ccc1cccnc12	46.5 nM (active)	4650 nM (active)	–	inactive	inactive	inactive	–	1850 nM (active)	2940 nM (active)	inactive	inactive	inactive	inactive	inactive	inactive	inactive	–	inactive	inactive	inactive
O=[N+]([O-])c1ccc(CSc2ncnc3c2ncn3[C@@H]2O[C@H](CO)[C@@H](O)[C@H]2O)cc1	inactive	inactive	–	inactive	inactive	inactive	15100 nM (active)	–	–	inactive	inactive	inactive	inactive	inactive	–	–	–	inactive	–	inactive
CCc1c(C(=O)NCCc2ccc(N3CCCCC3)cc2)[nH]c2ccc(Cl)cc12	inactive	inactive	–	inactive	inactive	inactive	–	–	–	inactive	inactive	–	20000 nM (active)	inactive	–	–	inactive	inactive	inactive	inactive
CCCCCCCCCCCCCCCC(=O)NCC(COP(=O)([O-])OCC[N+](C)(C)C)OCC (stereo unspecified)	inactive	inactive	–	inactive	inactive	inactive	–	inactive	inactive	inactive	inactive	inactive	inactive	inactive	–	inactive	–	inactive	inactive	inactive
CNC(=O)[C@H]1O[C@@H](n2cnc3c(NCc4ccc(N)cc4)ncnc32)[C@H](O)[C@@H]1O	inactive	inactive	–	inactive	inactive	inactive	inactive	–	–	inactive	–	–	inactive	inactive	–	–	inactive	inactive	–	inactive
C#C[C@]1(O)CC[C@H]2[C@@H]3CCC4=Cc5oncc5CC4(C)[C@H]3CCC21C (stereo partly specified)	inactive	inactive	–	inactive	inactive	inactive	–	–	–	inactive	inactive	inactive	inactive	inactive	–	–	–	inactive	–	inactive
NC(=O)C1=CN(C2OC(COP(=O)(O)OP(=O)(O)OC[C@H]3O[C@@H](n4cnc5c(N)ncnc54)[C@H](OP(=O)(O)O)[C@@H]3O)C(O)C2O)C=CC1 (stereo partly specified)	inactive	inactive	–	inactive	inactive	inactive	inactive	–	–	inactive	inactive	inactive	5.3 nM (active)	inactive	–	–	–	inactive	–	inactive
CN(C)CCCO[C@@H]1[C@H]2OC(C)(C)O[C@H]2O[C@@H]1[C@H](O)CO	inactive	inactive	–	inactive	inactive	inactive	–	–	–	inactive	inactive	–	–	inactive	–	–	–	inactive	inactive	inactive
O=C(c1ccc(OCCCc2cnc[nH]2)cc1)C1CC1	inactive	inactive	–	inactive	inactive	inactive	–	–	–	inactive	inactive	inactive	–	inactive	–	–	–	inactive	inactive	inactive
CC(N)C(=O)OC(C)(C)Cc1ccc(Cl)cc1 (stereo unspecified)	inactive	inactive	–	inactive	inactive	inactive	–	–	–	inactive	inactive	–	–	inactive	–	–	–	inactive	inactive	–
Nc1nc(Cl)nc2c1ncn2[C@@H]1O[C@H](COP(=O)(O)OP(=O)(O)OP(=O)(O)O)[C@@H](O)[C@H]1O	inactive	inactive	–	inactive	inactive	inactive	–	–	–	inactive	inactive	inactive	inactive	inactive	–	–	891 nM (active)	inactive	–	inactive
S=C(S)OC1CC2CC1C1CCCC21 (stereo unspecified)	inactive	inactive	–	inactive	inactive	inactive	inactive	inactive	inactive	inactive	inactive	inactive	39800 nM (active)	inactive	inactive	inactive	–	inactive	–	inactive
OCC1O[C@H]([S-])[C@H](O)[C@@H](O)[C@@H]1O.[Au+] (stereo partly specified)	inactive	inactive	–	18500 nM (active)	inactive	inactive	2690 nM (active)	–	–	inactive	75.2 nM (active)	1500 nM (active)	2000 nM (active)	inactive	–	–	–	inactive	–	1500 nM (active)
O=P(O)(O)C(Cl)(Cl)P(=O)(O)O	inactive	inactive	–	inactive	inactive	inactive	–	–	–	inactive	inactive	–	–	inactive	–	–	inactive	inactive	inactive	inactive
